Screening data (PubChem)
Tau ThT inhib – inhibitors of human tau fibril formation, thioflavin T binding; Potency, µM (top dose mostly 57.4 µM), without a hit: top-dose activity, negative = inhibition, hits mostly inhibitors; recombinant tau K18 P301L, heparin-induced fibrillization, ThT fluorescence; AID 1460; 270,000 compounds, 2.1% hits; also: nearly all actives have a fitted effect of over 55% in size
Target sequence (P10636 561-689 P618L limits assumed): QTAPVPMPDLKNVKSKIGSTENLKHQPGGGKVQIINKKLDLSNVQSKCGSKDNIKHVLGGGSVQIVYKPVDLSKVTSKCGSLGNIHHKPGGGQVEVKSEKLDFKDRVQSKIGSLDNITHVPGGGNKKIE
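In this qHTS, human K18 P301L tau is incubated with compound and heparin for 6 hr at 37 C, and Thioflavin T fluorescence then reports fibril load.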
Tau fibril FP – inhibitors of human tau fibril formation | P10636 | K18 P301L tau heparin fibrillization, Alexa594 FP, 6 h | Potency, µM (doses to about 57.7 µM), for the others: at the top dose activity, negative = inhibition, usual class: inhibitors | 280,000 compounds, 0.39% hits | AID 1468; also: nearly all actives have a fitted effect of over 55% in size
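Human K18 P301L fragment (15 uM unlabeled plus 0.24 uM Alexa 594-labeled) in 100 mM sodium acetate pH 7 with compound, aggregation induced by 20 uM heparin for 6 hr at 37 C. ThT (30 uM) added for 1 hr, then Alexa 594 FP read.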
GoLoco inh red – RGS12 GoLoco-Gai1 interaction inhibition; AID 880; Gai1:RGS12 GoLoco peptide FP, rhodamine, 10 min; Potency, µM (highest dose often 61.6 µM), for inactives: at the highest dose activity, negative = inhibition, hits mostly inhibitors; 230,000 compounds, 0.44% hits; P63096; active = well fitted inhibition curve with a large enough effect, not every such curve was filed as active; inactive = no such curve, though single readings can be large or run the other way; also: nearly all actives have a fitted effect of over 30% in size
Target sequence (P63096 whole entry, looked up): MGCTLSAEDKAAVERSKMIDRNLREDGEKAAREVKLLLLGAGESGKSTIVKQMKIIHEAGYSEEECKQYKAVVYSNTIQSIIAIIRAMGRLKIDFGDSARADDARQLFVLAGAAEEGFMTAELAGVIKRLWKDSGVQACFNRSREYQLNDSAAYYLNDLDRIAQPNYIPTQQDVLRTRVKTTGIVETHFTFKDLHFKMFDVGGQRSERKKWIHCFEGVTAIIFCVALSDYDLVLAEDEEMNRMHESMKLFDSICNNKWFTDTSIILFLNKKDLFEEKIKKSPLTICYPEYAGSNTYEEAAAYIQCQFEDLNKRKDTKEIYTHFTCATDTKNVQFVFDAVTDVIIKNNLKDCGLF
TRb-SRC2 inh – TRbeta-SRC2 interaction inhibition; 280,000 compounds, 0.065% hits; AID 1469; Potency, µM (doses to about 106 µM), for inactives: at the highest dose activity change, negative = inhibition, actives largely listed as inhibitors; TRbeta-SRC2 peptide binding, fluorescence polarization; receptor liganded with 1 µM T3;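 also: plate controls were bound peptide for no effect and peptide without receptor for full effect; nearly all actives have a fitted effect of over 50% in size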
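Human TRb LBD (0.6 uM) plus Texas Red-labeled SRC2 peptide (20 nM), 1uM T3, 5% DMSO, 5 hr at ambient temperature. Decreased polarization (555/632 nm) flags inhibition; data normalized to free and bound peptide controls.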
Tau fluor counter – counter-screen for tau fibril formation inhibitors | tau K18 P301L (four-repeat tau fragment) Alexa594 fluorescence, heparin fibrillization | Potency, µM (highest dose often 57.7 µM), for the others: top-dose activity change, negative = decrease | 280,000 compounds, 0.93% hits | AID 1463; also: nearly all actives have a fitted effect of over 55% in size
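Human K18 P301L tau (15 uM unlabeled plus 0.24 uM Alexa 594-labeled, final) in 100 mM sodium acetate pH 7 was mixed with compound and 20 uM heparin and incubated 6 hr at 37 C.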
TR SRC2 fluor cs – alters Texas Red total fluorescence, flagging assay interference; Potency, µM (doses to about 106 µM), for inactives: at the highest dose fluorescence change, negative = quenching; TRb/SRC2 Texas Red total fluorescence interference; 280,000 compounds, 0.29% hits; active = well fitted curve in either direction with a large enough effect; inconclusive = small, poorly fitted or top-dose-only effect
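Human TRβ ligand-binding domain (0.6 uM) and Texas Red SRC2 peptide (20 nM) in Tris buffer with 1 uM T3 and 5% DMSO were incubated with pinned compound for 5 hr at ambient temperature. Total fluorescence was computed as S + 2P (555/632 nm).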
The depositor's hits bear a star; ? = inconclusive; nt = not tested or not shown; [ ] = dose if it differs, or a comment. Rows were chosen to be rich in hits. Some 3.2% of all compounds tested hit in one or more screens of this group. Unless noted, calls follow the shape of the dose curve; as a rule, active = well fitted curve in the direction sought with a large enough effect; inconclusive = small, poorly fitted or top-dose-only effect, or another doubt; inactive = no such curve, though single readings can be large; an effect the other way counts as inactive or inconclusive. Unless noted, % is scaled to controls: 0 for no effect and ±100 for the full control effect; potency is read from the fitted curve at half-maximal effect.

SMILES	Tau ThT inhib	Tau fibril FP	GoLoco inh red	TRb-SRC2 inh	Tau fluor counter	TR SRC2 fluor cs
Cn1c(O)c(C2=c3ccccc3=NC2=O)sc1=Nc1ccc(Cl)cc1	10µM*	14.9%	2.2%	-0.3%	?	-4.7%
COc1ccc(-c2csc(Nc3ccc(S(N)(=O)=O)cc3)n2)cc1	?	?	5.2%	2.2%	12.6µM*[quencher]	-3.7%
Cc1ccc2nc(C)c(C(=O)N/N=C/c3ccc(N4CCOCC4)cc3)cc2c1	?	3.2%	-3.8%	-5.4%	-4.8%	-4.0%
COc1ccc(NC(=S)Nc2cccc([N+](=O)[O-])c2)cc1	-17.6%	5.8%	-0.6%	-2.8%	-19.5%	-1.0%
O=S(=O)(c1ccccc1)c1nc(-c2cccs2)oc1SCc1ccccc1Cl	-8.6%	?	nt	9.9%	?	-0.5%
Cc1nnsc1C(=O)N/N=C/c1ccc2ccccc2c1O	3.16µM*	?	nt	1.3%	-20.3%	-1.2%
C[C@]12CCC(=O)C=C1[C@@H]1C[C@H]1[C@H]1[C@@H]3[C@@H]4C[C@H]4[C@@]4(CCC(=O)O4)[C@@]3(C)CC[C@@H]12	nt	nt	-22.2%	-1.8%	nt	-2.5%
O=C(Cc1cccs1)NC1C(=O)N2C(C(=O)[O-])=C(C[n+]3ccccc3)CSC12 (configuration not stated)	15.8µM*	?	18.2%	8.0%	-23.8%	1.5%
O=C(O)c1ccc(N=Nc2c(O)[nH]c3cc(Cl)ccc23)cc1	3.98µM*	6.3%	0.3%	5.0%	-8.4%	-4.4%
COc1ccc(NC(=O)Nc2cc(C)ccc2OC)cc1	?	8.6%	-4.8%	5.5%	?	-0.1%
C/C(=N\N=C(N)N)c1cccc([N+](=O)[O-])c1	-4.2%	-13.3%	3.5%	1.9%	-9.2%	-2.5%
CCCCn1c(O)c(/C=C/C=C/C=Nc2ccccc2)sc1=S	3.16µM*	?	77.0%	19.2%	-26.3%	16.0%
CCCCC(C=O)NC(=O)C(CC(C)C)NC(=O)OCc1ccccc1 (configuration not stated)	-6.1%	5.4%	2.6%	1.2%	-0.2%	-0.1%
C=C[C@@H](C1=CC(=O)C(OC)=C(OC)C1=O)c1ccccc1	28.2µM*	?	-8.2%	-6.2%	?	-2.3%
Cc1ccc(Cl)cc1NC(=O)CSc1nc2c(c(=O)[nH]1)CN(Cc1ccccc1)CC2	17.5%	?	nt	6.4%	5.2%	0.2%
O=C(Nc1ccc2nc(-c3ccco3)c(-c3ccco3)nc2c1)N1CCCCCC1	7.08µM*	14.1µM*	28.3%	10.9%	8.91µM*[quencher]	22.4µM*[quencher]
CCOC(=O)COc1ccccc1C1C(C(=O)OC)=C(C)NC2=C1C(=O)c1ccccc12 (configuration not stated)	14.1µM*	11.1%	nt	5.8%	14.1µM*[quencher]	-4.8%
O=[N+]([O-])c1cc(/C=N\Nc2nccs2)ccc1O	12.6µM*	?	4.9%	?	14.1µM*[quencher]	25.1µM*[quencher]
CCn1c2ccccc2c2cc(NC(=O)COC(=O)c3cc(S(N)(=O)=O)c(Cl)cc3Cl)ccc21	?	6.5%	7.9%	-0.7%	8.91µM*[quencher]	-3.8%
O=C(O)CCC(=O)Nc1ccc(N=Nc2ccccc2)cc1	?	-3.7%	4.8%	-4.2%	-4.3%	-1.6%
COc1cc(CC(=O)Nc2ccc(S(=O)(=O)N(C)C)cc2)cc(OC)c1OC	-4.6%	-4.2%	7.94µM*	-25.2%	-12.7%	5.9%
Cc1cccc(NC(=O)Cn2c(=O)n(Cc3ccc(C(=O)NCc4ccc5c(c4)OCO5)cc3)c(=O)c3ccccc32)c1	4.4%	?	nt	0.0%	-15.3%	-67.3%
CC(=O)Nc1ccc(Nc2nc(C)c([N+](=O)[O-])c(Nc3ccccc3)n2)cc1	8.91µM*	18.2%	4.4%	-2.2%[53 µM]	?	-3.9%[53 µM]
O=C(Cc1ccc(Cl)cc1Cl)Nc1cccc(S(=O)(=O)Nc2ccccc2F)c1	?	28.2µM*	-8.1%	6.7%	-17.7%	-1.9%
CCOC(=O)c1c(C(=O)OCC)c(C)n(CCc2ccc(OC)c(OC)c2)c1C	2.3%	-0.1%	0.9%	-5.5%	3.1%	-0.2%
SMILES	Tau ThT inhib	Tau fibril FP	GoLoco inh red	TRb-SRC2 inh	Tau fluor counter	TR SRC2 fluor cs
O=S(=O)(/N=C(\Sc1ccc(Cl)cc1)c1ccccc1)c1ccccc1	35.5µM*	?	4.8%	-12.5%	-11.1%	-1.2%
O=C(NNc1c2ccccc2nc2ccccc12)c1ccc(O)cc1O	2.24µM*	7.6%	74.7%	7.6%	12.6µM*[quencher]	-28.8%
C/C(=N\Nc1nc2c(s1)CCCC2)c1ccccc1	14.1µM*	-8.5%	-8.3%	-16.3%	?	0.6%
CCCC(=O)Nc1ccc(-c2csc(N/N=C\c3ccncc3)n2)cc1	nt	?	-6.8%	1.4%	15.8µM*[quencher]	-5.5%
C=C[C@@]1(C)CC[C@H]2C(=CC[C@@H]3[C@]2(C)CCC[C@@]3(C)C(=O)O)C1	nt	nt	nt	-4.9%	nt	3.3%
Cc1ccccc1OCc1ccc(-c2nc(C#N)c(N3CCN(c4ccccc4)CC3)o2)o1	-5.4%	-2.6%	nt	-14.0%	-19.0%	3.98µM*[quencher]
COc1cc2c(cc1OC)CC(=O)N(C)CC2	5.6%	2.1%	2.8%	-2.4%	8.9%	-3.0%
CC(=O)OC1CC2C(C)(C)C(O)CC[C@@]2(C)C2CC[C@@]3(C)C(c4ccoc4)OC(=O)C4O[C@@]43[C@]12C (some centres not stated)	-10.5%	-1.7%	2.3%	1.0%	-1.5%	-1.5%
CCOc1ccccc1NC(=O)CSc1cn(CC(=O)N2CCCCCC2)c2ccccc12	-17.8%	-7.8%	nt	-1.0%	-8.4%	-1.2%
CCOc1ccc(-c2cn3c(n2)sc2cc(C(=O)NCCCN(CC)CC)ccc23)cc1	1.2%	0.1%	nt	-7.8%	0.8%	4.0%
COc1cccc(CN2c3ccccc3-c3nc(SCC(=O)Nc4cccc(C)c4)ncc3S2(=O)=O)c1	2.1%	?	nt	7.2%	?	-15.9%
COc1ccc(Nc2nc(-c3c[nH]c4ccccc34)cs2)cc1	8.91µM*	?	30.6%	14.0%	12.6µM*[quencher]	26.5%
Cc1cc2cc(CNS(=O)(=O)c3ccc4ccccc4c3)ccc2n1C	?	-12.0%	-61.5%	44.7µM*	5.8%	44.7µM*[fluorescent]
COc1cc(OC)cc(C(=O)Nc2ccc3nc(N4CCC(C)CC4)cc(C)c3c2)c1	?	?	nt	3.8%	3.98µM*[quencher]	-3.7%
Cc1cccc(C(=O)Nc2nnc(SCC(=O)Nc3ccc4c(c3)oc3ccccc34)s2)c1	?	2.5%	7.94µM*	2.9%	-20.8%	-0.2%
